From PubChem BioAssay (NCI)
This is part of a sample that, as a whole, favours compounds with a hit. Of some 79,000 tested, about 15% had one in any assay. Values without a mark were called inactive. The source made the active and inactive calls. Rule as the data show it: active = growth inhibition above about 70%; inactive = the rest.

How the values were obtained:
[1] = NCI Yeast Anticancer Drug Screen. Data for the rad50 strain (AID 155);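 also: 0% = growth of vehicle-only cultures of the same strain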; conditions: S. cerevisiae rad50 strain growth inhibition; at 50.0 µM; active compounds read high
Procedure, shortened: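 Cells are treated with compound, grown, and their growth is then scored against vehicle-only cultures of the same repair-deficient yeast strain.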

[2] = NCI Yeast Anticancer Drug Screen. Data for the mec2-1 strain (AID 157); conditions: S. cerevisiae mec2-1 strain, at 50.0 µM, active compounds read high
Procedure, shortened: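 Growth inhibition is read against vehicle-treated controls after compound exposure of the mec2-1 yeast strain, which is defective in DNA damage repair or cell cycle control.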

[3] = NCI Yeast Anticancer Drug Screen. Data for the sgs1 mgt1 strain (AID 161);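 also: 0% = growth of cultures given vehicle only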; conditions: S. cerevisiae sgs1 mgt1 strain, at 50.0 µM, active compounds read high
Procedure, shortened: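 This yeast growth screen uses a strain with defined DNA-repair lesions; compound-treated growth is compared with vehicle-treated growth.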

[4] = NCI Yeast Anticancer Drug Screen. Data for the cln2 rad14 strain (AID 165);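 also: 0% = growth equal to vehicle treated cultures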; conditions: S. cerevisiae cln2 rad14 strain, at 50.0 µM, active compounds read high
Procedure, shortened: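 Growth inhibition, relative to vehicle-treated controls, is the read-out. The test organism is a yeast strain with defined genetic alterations, cln2 rad14.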

[5] = NCI Yeast Anticancer Drug Screen. Data for the bub3 strain (AID 167); conditions: S. cerevisiae bub3 mutant strain, at 50.0 µM, active compounds read high
Procedure, shortened: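 Part of a panel of yeast mutants defective in DNA damage repair or cell cycle regulation. Each strain is grown with compound, and inhibition is calculated relative to solvent-treated cultures.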

[6] = NCI Yeast Anticancer Drug Screen. Data for the mlh1 rad18 strain (AID 175); conditions: S. cerevisiae mlh1 rad18 strain growth inhibition; at 50.0 µM; active compounds read high
Procedure, shortened: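 Cells of a genetically altered yeast strain, deficient in DNA damage repair, were treated with compound. Their growth was then compared with that of vehicle-treated cultures to give inhibition.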

SMILES | growth inhibition [1] | growth inhibition [2] | growth inhibition [3] | growth inhibition [4] | growth inhibition [5] | growth inhibition [6]
COC(=O)c1s/c(=N\C(=S)N(C)C)n(-c2ccccc2)c1C(=O)OC | 5.3% | 20.2% | -0.1% | 15.2% | -8.85% | 11.2%
CC(C)(O)CCC(O)C(C)(O)C1CCC2(O)C3=CC(=O)C4(O)CC(O)C(O)CC4(C)C3CCC12C (stereo unspecified) (tested in a mixture with another compound) | -5.3% | -17.9% | 6.15% | -12.2% | -17.4% | -47.7%
CN(C(=O)CCC(=O)O)c1ccccc1C(=O)O | 0.2% | -2.35% | 11% | -5.75% | 0.85% | -15.9%
CCOC(=O)c1c[nH]c2ccc3c(nc(C)n3C)c2c1=O | -7.95% | -1.05% | -5.2% | 11.9% | -21.4% | -47.5%
Brc1cn2[n+](c1)[B-]n1cc(Br)c[n+]1[B-]2 | 0.85% | -4.6% | -3.6% | -7.65% | 6.65% | 12%
OCc1cc(Cl)cc(Cc2cc(Cl)cc(Cc3cc(Cl)cc(Cc4cc(Cl)cc(Cc5cc(Cl)cc(CO)c5O)c4O)c3O)c2O)c1O | -14.8% | -17.4% | -9.35% | -28.4% | -18.9% | -27.9%
CCOC(=O)C(CCCOC1CCCCO1)(C(=O)OCC)c1ccccc1 (stereo unspecified) | 21.4% | -0.1% | -15.2% | 14.4% | 8.8% | -5%
CNc1nc(=S)nc(-c2ccccc2)s1 | 11.7% | 13.3% | 11.3% | -8.45% | 11.8% | -9.6%
CN(CCc1ccccn1)C(=S)N/N=C/c1ccccn1 | 77% (active) | 83.8% (active) | 91% (active) | 89.7% (active) | 89.8% (active) | 91% (active)
CC(O)C(=O)OCCOCCOC(=O)C(C)O (stereo unspecified) | 21.4% | 4.1% | 10.8% | -11.8% | 11.8% | 7.4%
O=C(Nc1cccc(C(F)(F)F)c1)OCCOc1ccc(Cl)cc1 | 99.2% (active) | 99.3% (active) | 99.2% (active) | 98% (active) | 99% (active) | 98% (active)
N#CN1CC[C@@H]2CC3(CCC2C1)OCCO3 (stereo partly specified) | 17.6% | 4.3% | 0.3% | -4.45% | -18.4% | 1.5%
CC(=O)OC1C[C@H]2C(OC(=O)c3ccccc3)C3C4(OC(C)=O)COC4C[C@H](OC(C)=O)[C@@]3(C)C(OC(C)=O)[C@H](OC(C)=O)C(=C1C)C2(C)C (stereo partly specified) | 41.2% | 22.6% | 31.7% | 28.9% | 26.4% | 35.2%
O=C1CNC(=O)N1 | -38.1% | 23.8% | 2% | -11.7% | 3.85% | -38.2%
NC(=O)N=Nc1ccc(Br)cc1 | 9.8% | 7.05% | -7.85% | -11.7% | -3.55% | 18.3%
CN(C)c1ccc(C(=Cc2ccccc2)c2ccc(N(C)C)cc2)cc1 | -0.9% | 18.3% | -2.8% | -63.6% | 0.8% | 5.5%
COc1ccccc1NC(=S)N/N=C/c1cccc(C)n1 | 9.45% | -9.9% | 20.1% | -3.7% | 5.5% | 40%
CC(C)CCc1c(N)nc(N)[nH]c1=O | 6.8% | -13.6% | -8.6% | -42% | 1% | 3.75%
C/C=C(\C)C(=O)OCC1CC[N+](C)([O-])C1 (stereo unspecified) | -23.8% | -8% | -6.7% | -57.9% | 5% | -15.3%
CCN(CC)c1ccc(NCC(O)c2cc(Cl)ccc2OC)cc1 (stereo unspecified) | -11.8% | -5.75% | 15.6% | 22.8% | -6.3% | -1.65%
CCOC(=O)Nc1cc([N+](C)(C)C)ccc1OCCOc1ccc([N+](C)(C)C)cc1 | -0.4% | 5.35% | -8.4% | -8.8% | -1.65% | 28.6%

SMILES | growth inhibition [1] | growth inhibition [2] | growth inhibition [3] | growth inhibition [4] | growth inhibition [5] | growth inhibition [6]
Cn1c2ccccc2c2nnc(N/N=C/c3cccs3)nc21 | -15.6% | -9.2% | -9.6% | -32.2% | -10.6% | 10.7%
CC(CCNC(=S)S)CC(C)(C)C.[Zn+2] (stereo unspecified) | 9.75% | 15.1% | -7.55% | -36% | -4.65% | -1%
O=c1[nH]c(=O)n(COCc2ccccc2)c2ccccc12 | 5.1% | -12.2% | 65.2% | 12.7% | 37.7% | -18.4%
CC(C)(C)OC(=O)NC1CCC(C(C)(C)C)CC1 (stereo unspecified) | 1.95% | -2.95% | -4% | 8.65% | 7.9% | 24.1%
CC(=O)OCC1OC(Sc2cccc3ccccc23)C(OC(C)=O)C(OC(C)=O)C1OC(C)=O (stereo unspecified) | -16.8% | -5.8% | -4.75% | -20.8% | 0% | 3.4%
CO[C@@H]1C2C3c4ccccc4C(c4ccccc43)C2[C@H](OC)[C@H]2OC(c3ccccc3)O[C@H]21 (stereo partly specified) | -13.4% | -14.9% | 7.15% | 10% | 2.15% | -2.65%
NC(=O)Cn1c(=O)[nH]c(=O)c2[nH]cnc21 | -16.9% | -2.1% | -10.3% | 5.4% | -0.4% | 6.85%
N#CC1NCNC1N (stereo unspecified) | 0.2% | 0.65% | -6.6% | 1.15% | -1.25% | -16.8%
C(=C\c1ncc(-c2ccccc2)cc1-c1ccccc1)/c1ccccc1 | -12.3% | -20.8% | 5.8% | -6.8% | 0.75% | -1.9%
CN(C)CCCn1c2ccccc2c2cnccc21 | 0.5% | -10.9% | -17.6% | -54.5% | -48.2% | 14.8%
COC(=O)c1ccc(-n2c(C)nc(=O)c(-c3ccccc3)c2C)cc1 | -6.85% | -33.4% | 12.4% | 11.9% | 0.95% | 7.65%
CC1(C=O)CCCC2(C)[C@@H]1CCC13CC(CC[C@H]12)C(C(=O)O)C3 (stereo partly specified) | 28.9% | 30.6% | 22.6% | 14.3% | 26.8% | 16.7%
Nc1nc(-c2ccccc2)nc(N)c1C=O | -21.8% | -21.9% | -43.2% | -4.95% | -6.9% | -20.6%
CC(=O)NC1C(OC(C)C(=O)NC(C)C(=O)NC(CCC(=O)NCCCCCNc2ccc([N+](=O)[O-])c3[nH]c4ccccc4c(=O)c23)C(N)=O)C(O)C(CO)OC1(C)OCc1ccccc1 (stereo unspecified) | 13% | 13.1% | 27.2% | 23.9% | 19.9% | 32.9%
COc1ccc(/C=c2/s/c(=C(\C#N)c3nc4ccccc4[nH]3)n(-c3ccccc3)c2=O)cc1 | 4% | -15.2% | -6.4% | 13.9% | -17.6% | 13.2%
O=C(/C=C/c1ccc(OCCCCCCCCCCOc2ccc(/C=C/C(=O)c3ccc(Cl)cc3)cc2)cc1)c1ccc(Cl)cc1 | 5.3% | -1.45% | -15.3% | 16.1% | 22.5% | 15.6%
CC1(c2ccc(Cl)s2)NC(=O)NC1=O (stereo unspecified) | -1% | -4.65% | -6.45% | -45.8% | 1.9% | -13.5%
COc1cccc(NC(=S)/C(=C(/[O-])c2ccc([N+](=O)[O-])cc2)[n+]2cccc3ccccc32)c1 | 26.1% | 19.2% | 22.1% | 33.2% | 28.2% | 10.5%
C1CSCCSCSCCS1 | 32.1% | 11.8% | 17.8% | 30.7% | 42.4% | 17.8%
CC(=O)NC1C(O)C(NC(C)=O)C(OC(C)=O)C(OC(C)=O)C1OC(C)=O (stereo unspecified) | 33.4% | -9.7% | 4.1% | -15.4% | -0.15% | 1.35%
